# The supplement of paper PMC8728848
# The full list was thinned out, with the strongest signals kept by preference.
# B1: PX9961KLbvu-535-38-535 (Bacteroides vulgatus) (protein)
# chain: DKAYTDAESYTKGLHKIYSVWALSGQDGSSSSDISGLDAGNTALLRCWWTLQEQPTDEMKNAWNDAWCTEVNYMTWTTNKVEPIEGVYQRCMYIVALVNEFLKNIPNAPESIDKESYIAQARFNRAFAYYVLMDMFALPPFITEKNYSIEPAPLSREDLFNWIEAELNEIKPNLPSPRSEYGVADQAVASALLARMYLNAEIYTGKARYTECINACNEVIKAGYQLADNYADLFKADNGENPDTKKEIIYPIIFDGDKTQSWGMAAIIIGARGAEDKDVLLAHSGVDQGWAGFRATSNLVHLFDFQNDEEPKASEIQDKRGIFYDKGRSIDITSSVSGTFETEGWSVFKFSNLNSNGQPGKNTLWVDTDFPMFRLGDIYLMYAEAVARGGEGSKASAVEYINALRKRAYGDDKHNISENWLEENNFRNLLDERGRELYWEGIRRTDLVRFDLLTSGSYTWDFKGGINTGVGVNKRYNVYPIPVTDLTVNGNLQQNEGY
# Experiments:
# Test in all cases: glycan array binding signal (z-score within array); higher = stronger binding
# Settings in all cases: glycan notation: IUPAC condensed, linker removed
# [1] = biological target: Fuc(a1-2)Gal(b1-3)GalNAc(a1-3)[Fuc(a1-2)]Gal(b1-4)GlcNAc
# In short: (§1)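 The binding signal is a Z-score computed within each array. Data were drawn from 3228 arrays in the Consortium for Functional Glycomics database, restricted to those with a known protein sequence. Scores were averaged over arrays of the same protein sequence at different concentrations or buffers, and over linkers, and negative values can be taken as non-binding.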
# [2] = biological target: Fuc(a1-2)Gal(b1-3)[Fuc(a1-4)]GlcNAc
# In short: as §1
# Fuc(a1-2)Gal(b1-4)Glc = biological target: Fuc(a1-2)Gal(b1-4)Glc
# In short: as §1
# [3] = biological target: Fuc(a1-2)Gal(b1-4)GlcNAc(b1-2)[Fuc(a1-2)Gal(b1-4)GlcNAc(b1-4)]Man(a1-3)[Fuc(a1-2)Gal(b1-4)GlcNAc(b1-2)Man(a1-6)]Man(b1-4)GlcNAc(b1-4)GlcNAc
# In short: as §1
# Fuc(a1-2)[Gal(a1-3)]Gal = biological target: Fuc(a1-2)[Gal(a1-3)]Gal
# In short: as §1
# [4] = biological target: Fuc(a1-2)[Gal(a1-3)]Gal(b1-3)GlcNAc(b1-2)Man(a1-3)[Fuc(a1-2)[Gal(a1-3)]Gal(b1-3)GlcNAc(b1-2)Man(a1-6)]Man(b1-4)GlcNAc(b1-4)GlcNAc
# In short: as §1
# [5] = biological target: Fuc(a1-2)[GalNAc(a1-3)]Gal(b1-4)[Fuc(a1-3)]GlcNAc(b1-3)GalNAc
# In short: as §1
# [6] = biological target: Fuc(a1-2)[GalNAc(a1-4)]Gal(b1-4)GlcNAc
# In short: as §1
# [7] = biological target: Fuc(a1-3)[Gal(b1-4)]GlcNAc(b1-2)Man(a1-3)[Fuc(a1-3)[Gal(b1-4)]GlcNAc(b1-2)Man(a1-6)]Man(b1-4)GlcNAc(b1-4)[Fuc(a1-6)]GlcNAc
# In short: as §1
# [8] = biological target: Fuc(a1-3)[Gal3S(b1-4)]GlcNAc6S
# In short: as §1
# Gal(a1-2)Gal = biological target: Gal(a1-2)Gal
# In short: as §1
# Gal(a1-3)Gal(b1-4)Glc = biological target: Gal(a1-3)Gal(b1-4)Glc
# In short: as §1
# [9] = biological target: Gal(a1-3)Gal(b1-4)GlcNAc(b1-2)Man
# In short: as §1
# [10] = biological target: Gal(a1-3)Gal(b1-4)GlcNAc(b1-2)Man(a1-3)[Gal(a1-3)Gal(b1-4)GlcNAc(b1-2)Man(a1-6)]Man(b1-4)GlcNAc(b1-4)GlcNAc
# In short: as §1
# [11] = biological target: Gal(a1-3)[Gal(a1-4)]Gal(b1-4)GlcNAc
# In short: as §1
# [12] = biological target: Gal(a1-4)Gal(b1-4)GlcNAc(b1-2)Man(a1-3)[Gal(a1-4)Gal(b1-4)GlcNAc(b1-2)Man(a1-6)]Man(b1-4)GlcNAc(b1-4)GlcNAc
# In short: as §1
# [13] = biological target: Gal(b1-3)GalNAc(a1-3)[Fuc(a1-2)]Gal(b1-4)GlcNAc
# In short: as §1
# [14] = biological target: Gal(b1-3)GlcNAc(b1-3)Gal(b1-3)GlcNAc
# In short: as §1
# [15] = biological target: Gal(b1-3)GlcNAc(b1-3)Gal(b1-4)GlcNAc(b1-6)[Gal(b1-3)GlcNAc(b1-3)]Gal(b1-4)Glc
# In short: as §1
# [16] = biological target: Gal(b1-3)GlcNAc(b1-6)Gal(b1-4)GlcNAc
# In short: as §1
# [17] = biological target: Gal(b1-3)[Fuc(a1-4)]GlcNAc
# In short: as §1
# [18] = biological target: Gal(b1-4)GalNAc(a1-3)[Fuc(a1-2)]Gal(b1-4)GlcNAc
# In short: as §1
# [19] = biological target: Gal(b1-4)GlcNAc(b1-2)Man(a1-3)Man(b1-4)GlcNAc(b1-4)GlcNAc
# In short: as §1
# [20] = biological target: Gal(b1-4)GlcNAc(b1-2)Man(a1-3)[GlcNAc(b1-4)][Gal(b1-4)GlcNAc(b1-2)Man(a1-6)]Man(b1-4)GlcNAc(b1-4)GlcNAc
# In short: as §1
# [21] = biological target: Gal(b1-4)GlcNAc(b1-3)Gal(b1-4)GlcNAc(b1-3)Gal(b1-4)GlcNAc(b1-3)Gal(b1-4)GlcNAc(b1-2)Man(a1-3)[Gal(b1-4)GlcNAc(b1-3)Gal(b1-4)GlcNAc(b1-3)Gal(b1-4)GlcNAc(b1-3)Gal(b1-4)GlcNAc(b1-2)Man(a1-6)]Man(b1-4)GlcNAc(b1-4)GlcNAc
# In short: as §1
# [22] = biological target: Gal(b1-4)GlcNAc(b1-3)[Fuc(a1-3)GlcNAc(b1-6)]Gal(b1-4)Glc
# In short: as §1
binder,measurement,setting,value
B1,glycan array binding signal (z-score),[1],-0.462
same,glycan array binding signal (z-score),[2],-0.042
same,glycan array binding signal (z-score),Fuc(a1-2)Gal(b1-4)Glc,-0.031
same,glycan array binding signal (z-score),[3],2.87
same,glycan array binding signal (z-score),Fuc(a1-2)[Gal(a1-3)]Gal,1.72
same,glycan array binding signal (z-score),[4],0.16
same,glycan array binding signal (z-score),[5],-0.162
same,glycan array binding signal (z-score),[6],-0.165
same,glycan array binding signal (z-score),[7],-0.392
same,glycan array binding signal (z-score),[8],-0.054
same,glycan array binding signal (z-score),Gal(a1-2)Gal,-0.938
same,glycan array binding signal (z-score),Gal(a1-3)Gal(b1-4)Glc,-0.366
same,glycan array binding signal (z-score),[9],-0.783
same,glycan array binding signal (z-score),[10],-0.391
same,glycan array binding signal (z-score),[11],2.6
same,glycan array binding signal (z-score),[12],2.35
same,glycan array binding signal (z-score),[13],-0.06
same,glycan array binding signal (z-score),[14],-0.549
same,glycan array binding signal (z-score),[15],-0.446
same,glycan array binding signal (z-score),[16],-0.398
same,glycan array binding signal (z-score),[17],-0.123
same,glycan array binding signal (z-score),[18],-0.291
same,glycan array binding signal (z-score),[19],0.158
same,glycan array binding signal (z-score),[20],-0.249
same,glycan array binding signal (z-score),[21],1.57
same,glycan array binding signal (z-score),[22],-0.046
